Assay outcomes: PubChem, several laboratories
In the library only some 4.7% were active in any assay of this set; here they are far more common.
RecA intein inh: Mtb RecA intein splicing inhibition | hit rate 0.75% among 290,000 | P9WHJ3 | cell-free RecA intein splicing, fluorescence | inhibition, % (test concentration not listed); in the data active = inhibition above about 30%
GDH-TPI inh: counter-screen for M. tuberculosis FBA inhibitors: GDH-TPI coupled enzymes; hit rate 1.2% among 360,000; GDH-TPI coupled enzyme counterscreen, NADH absorbance; AID 588335; inhibition, % at 4.8 µM
VHR inh abs: inhibitors of human VHR1 phosphatase (DUSP3) | recombinant VHR phosphatase, pNPP absorbance | inhibition, % at 13.3 µM | hit rate 0.52% among 290,000 | AID 1654; in the data active = inhibition above about 50%
CCHF vOTU inh-1: blocks the CCHF virus ovarian tumor domain protease. hit rate 0.55% among 370,000. inhibition, % at 11.5 µM. CCHFV vOTU protease, Pep-AMC fluorescence
SARS 3CLpro inh: SARS-CoV 3CLpro protease inhibition; P0C6X7; recombinant SARS-CoV 3CLpro, quenched FRET peptide cleavage; inhibition, % at 6 µM; hit rate 0.14% among 290,000; in the data active = inhibition above about 12%
FBA Mtb inh: inhibits M. tuberculosis FBA enzyme | P9WQA3 | purified M. tuberculosis FBA, fluorescence read-out | inhibition, % at 1 µM | hit rate 2.3% among 360,000; in the data active = inhibition above about 27%
Target sequence (P9WQA3 whole entry, looked up): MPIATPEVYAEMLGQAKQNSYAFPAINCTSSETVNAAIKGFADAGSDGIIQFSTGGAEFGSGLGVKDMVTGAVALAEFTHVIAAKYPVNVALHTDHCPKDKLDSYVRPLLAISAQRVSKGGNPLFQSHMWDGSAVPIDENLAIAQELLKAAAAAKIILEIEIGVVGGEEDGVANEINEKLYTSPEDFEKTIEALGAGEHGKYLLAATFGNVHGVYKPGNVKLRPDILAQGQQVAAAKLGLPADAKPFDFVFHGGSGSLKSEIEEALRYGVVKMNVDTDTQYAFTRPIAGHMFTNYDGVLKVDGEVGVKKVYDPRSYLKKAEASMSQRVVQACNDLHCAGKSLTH
CCHF vOTU inh-2: CCHFV vOTU protease inhibition, confirmation; Recombinant CCHFV vOTU, Pep-AMC fluorescence; shares compounds with CCHF vOTU inh-1; inhibition, % at 11.5 µM; hit rate 17% among 1,900; AID 686976
Of the large screens only hits and unclear results are named; the others gave an inactive call (follow-up assays come after a bar, where shown). Cut-off read from the data, not from the text of the source, unless noted: active = inhibition above about 30%; inactive = the rest.

O=C(Nc1nc(-c2ccncc2)cs1)c1ccc(S(=O)(=O)N2CCOCC2)cc1	CCHF vOTU inh-1 39 | CCHF vOTU inh-2 inactive
CC(C)(C)N(Cc1cn(Cc2ccccc2)nn1)S(=O)(=O)c1ccc(F)cc1Br	none (no result: RecA intein inh, GDH-TPI inh, VHR inh abs, SARS 3CLpro inh, FBA Mtb inh)
CCOc1cc(/C=N/O)ccc1OS(=O)(=O)c1ccc(C)cc1	none
O=C1NCCCC2c3cc(O)c4ccccc4c3OC12N1CCCCC1 (configuration not stated)	CCHF vOTU inh-1 92 (no result: RecA intein inh, GDH-TPI inh, FBA Mtb inh) | CCHF vOTU inh-2 inactive
c1ccc(CNCc2ccco2)cc1	none
O=[N+]([O-])c1cc(Cl)cc(/C=N/NC(=S)Nc2ccc(S(=O)(=O)N3CCOCC3)cc2)c1O	CCHF vOTU inh-1 39 (no result: RecA intein inh) | CCHF vOTU inh-2 inactive
OCC1OC(C(N=Nc2ccccc2)=NNc2ccccc2)C(O)C1O (configuration not stated)	CCHF vOTU inh-1 31 (no result: RecA intein inh, GDH-TPI inh, VHR inh abs, SARS 3CLpro inh, FBA Mtb inh) | CCHF vOTU inh-2 inactive
Cc1c(C(=O)O)cccc1-c1ccc(C=O)o1	CCHF vOTU inh-1 36 | CCHF vOTU inh-2 inactive
CCOc1ccccc1CN1CCNC(=O)C1CC(=O)NC1CCCCCCC1 (configuration not stated)	none
Cc1c(OC(C)C(=O)NCCN2CCOCC2)ccc2c3c(c(=O)oc12)CCC3 (configuration not stated)	none
Cc1cc2cc(NC(=O)c3ccco3)ccc2[nH]1	CCHF vOTU inh-1 33 | CCHF vOTU inh-2 inactive
CCCCCCCCNS(=O)(=O)CCNCc1ccc(OC)cc1	CCHF vOTU inh-1 32 (no result: RecA intein inh, VHR inh abs, SARS 3CLpro inh) | CCHF vOTU inh-2 inactive
CC1(C(=O)Nc2cccc(Oc3ccccc3)c2)CCN1Cc1ccccc1OC(F)F (configuration not stated)	none (no result: RecA intein inh, VHR inh abs, SARS 3CLpro inh)
COc1ccc(OCc2cc(/C=N\NC(=O)c3ccccc3)ccc2OC)cc1	none
Cc1ccc(NC(=O)Cc2ccc(Cl)c(Cl)c2)cc1S(=O)(=O)N(C)C	CCHF vOTU inh-1 30 | CCHF vOTU inh-2 inactive
CCCCc1c(Cc2cccc(F)c2)ncn1CCc1ccccc1OC	none (no result: RecA intein inh, GDH-TPI inh, VHR inh abs, SARS 3CLpro inh, FBA Mtb inh)
Cn1c(=O)c2cc(NC(=S)NCc3ccccc3F)ccc2n1Cc1ccc(F)cc1	none (no result: RecA intein inh, VHR inh abs, SARS 3CLpro inh)
COc1ccc(/C=C/C(=O)NC2CCCCCCC2)cc1S(=O)(=O)N1CCOCC1	none
O=C(NCc1ccncc1)C1Cc2c(-c3ccccc3Oc3ccccc3)ccnc2O1 (configuration not stated)	CCHF vOTU inh-1 32 (no result: RecA intein inh, VHR inh abs, SARS 3CLpro inh) | CCHF vOTU inh-2 inactive
COc1ccccc1N(C(=O)c1snc(C(N)=O)c1N)C(C(=O)NCc1ccccc1)c1ccc(O)cc1 (configuration not stated)	none
CC(=O)NC1=C(N(C)C2CCS(=O)(=O)C2)C(=O)c2ccccc2C1=O (configuration not stated)	CCHF vOTU inh-1 61 | CCHF vOTU inh-2 71
O=C1NC(c2ccc(-c3ccccc3[N+](=O)[O-])o2)C(C(=O)c2ccc(F)cc2)C(O)(C(F)(F)F)N1 (configuration not stated)	RecA intein inh 83, CCHF vOTU inh-1 42 | CCHF vOTU inh-2 inactive
Cc1ccccc1CN1CCCCC(NC(=O)C2CCCC2)C1=O (configuration not stated)	none (no result: RecA intein inh, GDH-TPI inh, VHR inh abs, SARS 3CLpro inh, FBA Mtb inh)
Cc1ccc(NC2c3ncccc3C(=O)N2Cc2ccco2)c(C)c1 (configuration not stated)	none (no result: RecA intein inh)
O=c1c(C=NCc2cccnc2)c(C(F)(F)F)[nH]n1-c1nc2ccccc2s1	CCHF vOTU inh-1 30 | CCHF vOTU inh-2 inactive
CCOc1ccc(NC(=O)CNS(=O)(=O)c2c(C)cc(C)cc2C)cc1	CCHF vOTU inh-1 43 | CCHF vOTU inh-2 inactive
CCc1ccc(N(C(=O)c2snc(C(N)=O)c2N)C(C(=O)NC2CCCC2)c2ccco2)cc1 (configuration not stated)	none
Cc1ccc(C)c(-c2cc(C(=O)NNC(=S)NCC(C)C)c3ccccc3n2)c1	CCHF vOTU inh-1 34 | CCHF vOTU inh-2 inactive
COc1cccc(/C=C2\CC3(OC(=O)C4CCCC4)CCCN2C3)c1 (configuration not stated)	none (no result: RecA intein inh, GDH-TPI inh, VHR inh abs, SARS 3CLpro inh, FBA Mtb inh)
CCS(=O)(=O)c1ccc2oc(Nc3ccc(C(C)(C)C)cc3)nc2c1	CCHF vOTU inh-1 30 | CCHF vOTU inh-2 inactive
C[C@H]1COC(=O)[C@H](CC(=O)OC(C)(C)C)C/C=C\C[C@@H](CC(=O)N[C@@H](CO)Cc2ccccc2)C(=O)N1	none (no result: RecA intein inh, VHR inh abs, SARS 3CLpro inh)
COc1ccc(/C=N/Nc2cc(C)nc(N3CCOCC3)n2)cc1OC	none
O=C(OC12CCCN(C1)/C(=C/c1cccnc1)C2)c1cccc(F)c1 (configuration not stated)	none (no result: RecA intein inh, GDH-TPI inh, VHR inh abs, SARS 3CLpro inh, FBA Mtb inh)
CC(=O)c1ccc(NC(=O)C2=CC(c3ccco3)=NS(=O)(=O)N2C)cc1	GDH-TPI inh 31, CCHF vOTU inh-1 33 | CCHF vOTU inh-2 inactive
CCOc1ccc(Br)cc1S(=O)(=O)Nc1cccc(S(=O)(=O)Nc2ccccc2C(=O)O)c1	CCHF vOTU inh-1 30 (no result: RecA intein inh, VHR inh abs, SARS 3CLpro inh) | CCHF vOTU inh-2 inactive
CCS(=O)(=O)c1ccc2oc(Nc3ccc(OC)cc3)nc2c1	none
Clc1ccc(C(c2ccc(Cl)cc2)n2cc[n+](CC(OCc3ccc(Cl)cc3Cl)c3ccc(Cl)cc3Cl)c2)cc1 (configuration not stated)	CCHF vOTU inh-1 41 (no result: RecA intein inh, VHR inh abs, SARS 3CLpro inh) | CCHF vOTU inh-2 inactive
C#CCNC(=O)C[C@H]1C(=O)N(Cc2ccc(OC)cc2)C2=CCCC[C@@]21C(=O)OCC	none (no result: RecA intein inh, GDH-TPI inh, VHR inh abs, SARS 3CLpro inh, FBA Mtb inh)
